Source: PubChem BioAssay
Active and inactive are the calls of the source.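 How the source made its calls, unless noted: active means compounds whose cell count with miR-34 switched on is under 0.7 times the count with it off; inactive means the rest.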 Where a SMILES comes first, the peptide text is derived from it.

Tests used:
[1] = viability loss with induced miR-34 in A549 – imaging, A549 dox-inducible miR-34, nuclei and caspase counts, primary screen (AID 1347080); details: A549 miR-34 inducible, Hoechst nuclei count, 48 h
[2] = MELAS cybrid and Rieske KO viability enhancers – cell-based, MELAS cybrids, Rieske KO mouse fibroblasts, CellTiter-Glo, primary screen (AID 1508586;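 active means mean z-score across replicates of 1.96 or higher in either the MELAS or the Rieske mutant cell line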;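 further: z relative to plate mean and SD of compound and empty wells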); details: low glucose
[3] = stronger effect = lower value, cell number ratio, induced over uninduced
[4] = measured here: relative caspase fold change +Dox/-Dox
[5] = measured here: total cells with miR-34 induction, stronger effect = lower value
[6] = measured here: total cells without miR-34 induction
[7] = MELAS cybrid survival, CellTiter-Glo 48 h, stronger effect = higher value
[8] = Rieske KO mouse fibroblast survival, CellTiter-Glo 72 h
Further: test concentration not given here.

SMILES | fold change [1, 3] | fold change [1, 4] | cell count [1, 5] | cell count [1, 6] | z-score [2, 7] | z-score [2, 8]
CC(=O)Nc1cccc2c1c(Sc1ccc(Cl)cc1)c(C)n2CC(=O)O | 0.864 (inactive) | 0.281 | 7890 | 9130 | -0.287 (inactive) | -2.23
C#C[C@@]1(O)CC[C@H]2[C@@H]3CCc4cc(O)ccc4[C@@H]3CC[C@@]21C | 0.952 (inactive) | 0.969 | 6120 | 6420 | 0.773 (inactive) | 0.776
C=CC1CN2CC[C@H]1C[C@H]2C(O)c1ccnc2ccc(OC)cc12 (some centres not stated) | 0.964 (inactive) | 0.844 | 8110 | 8420 | -0.205 (inactive) | -0.396
CC(CCC(=O)O)[C@@H]1CC[C@H]2[C@@H]3C(O)C[C@@H]4CC(O)CC[C@]4(C)[C@@H]3CC[C@]12C (some centres not stated) | 0.828 (inactive) | 0.703 | 7430 | 8980 | -0.242 (inactive) | 0.0686
CC(C)CCNC(=O)C(CC(C)C)NC(=O)C1OC1C(=O)O (configuration not stated) | 0.919 (inactive) | 0.36 | 8670 | 9430 | -0.356 (inactive) | 0.0853
Cn1ncnc1C1c2n[nH]c(=O)c3cc(F)cc(c23)NC1c1ccc(F)cc1 (configuration not stated) | 0.895 (inactive) | 1.04 | 2740 | 3060 | -0.229 (inactive) | -0.124
N#CC1CCCN1C(=O)CNC12CC3CC(CC(O)(C3)C1)C2 (configuration not stated) | 0.959 (inactive) | 0.68 | 8400 | 8750 | -0.00674 (inactive) | 0.11
CC#C[C@@]1(O)CC[C@H]2[C@@H]3CCC4=CC(=O)CCC4=C3C(c3ccc(N(C)C)cc3)C[C@@]21C (some centres not stated) | 0.891 (inactive) | 1.53 | 6640 | 7460 | -0.469 (inactive) | 0.644
CCCC(NC(=O)C(C#N)=Cc1cccc(Br)n1)c1ccccc1 (configuration not stated) | 0.929 (inactive) | 0.922 | 824 | 888 | 3.82 (active) | -1.38
O=C(O)c1ccc(C=C2SC(=S)N(c3cccc(C(F)(F)F)c3)C2=O)cc1 | 0.824 (inactive) | 0.518 | 6780 | 8220 | -0.207 (inactive) | -3.49
C=CCC1C=C(C)CC(C)CC(OC)C2O[C@@](O)(C(=O)C(=O)N3CCCC[C@H]3C(=O)OC(C(C)=CC3CCC(O)C(OC)C3)C(C)C(O)CC1=O)C(C)CC2OC (some centres not stated) | 0.917 (inactive) | 0.834 | 7870 | 8580 | -0.545 (inactive) | 0.683
CC(=O)c1cc([N+](=O)[O-])c(Sc2ccc(F)cc2F)s1 | 0.898 (inactive) | 0.374 | 8140 | 9060 | -0.42 (inactive) | 0.533
Nc1ncn(C2CC(O)C(CO)O2)c(=O)n1 (configuration not stated) | 0.936 (inactive) | 0.727 | 7530 | 8050 | -0.461 (inactive) | 0.644
CCOC1OC(=O)CC1NC(=O)C1CCCN1C(=O)C(NC(=O)c1ccc(N)c(Cl)c1)C(C)(C)C (configuration not stated) | 0.983 (inactive) | 0.559 | 8140 | 8280 | -0.153 (inactive) | 0.0351
O=C(C=Cc1cccc(S(=O)(=O)Nc2ccccc2)c1)NO | 0.967 (inactive) | 0.71 | 1120 | 1160 | 0.973 (inactive) | 1.18
O=C(C=Cc1ccc(O)c(O)c1)OC1C[C@@](O)(C(=O)O)CC(O)C1O (some centres not stated) | 0.936 (inactive) | 0.802 | 8020 | 8570 | -0.38 (inactive) | -0.0852
OC(CC1c2ccccc2-c2cncn21)C1CCCCC1 (configuration not stated) | 0.992 (inactive) | 0.351 | 8340 | 8410 | -0.436 (inactive) | -0.0844
CCNC(=O)Nc1ccc(-c2nc3c(c(N4CCOCC4C)n2)CCN(C2COC2)C3)cc1 (configuration not stated) | 0.905 (inactive) | 0.555 | 2790 | 3080 | 2.89 (active) | -0.834
CN1[C@@H]2CC(OC(=O)C(CO)c3ccccc3)C[C@H]1[C@@H]1O[C@H]12 (some centres not stated) | 0.946 (inactive) | 0.844 | 9480 | 10000 | -0.356 (inactive) | 0.736
NC(Cc1c[nH]c2ccc(O)cc12)C(=O)O (configuration not stated) | 0.876 (inactive) | 0.739 | 8790 | 10000 | -0.256 (inactive) | 0.553
COC(=O)C(Cc1ccccc1)NC(=O)C(N)CC(=O)O (stereo not drawn) (H-Asp-Phe-OMe; configuration not given here) | 0.938 (inactive) | 0.532 | 8220 | 8770 | -0.285 (inactive) | -0.555
COC(=O)C1C(OC)C(OC(=O)c2cc(OC)c(OC)c(OC)c2)C[C@@H]2CN3CCc4c([nH]c5cc(OC)ccc45)[C@H]3C[C@H]12 (some centres not stated) | 0.925 (inactive) | 0.845 | 7190 | 7770 | -0.484 (inactive) | 0.995
